The results in this text go back to PubChem BioAssay AID1259245 (Vanderbilt High Throughput Screening Facility, 2017).

Among all 40,000 compounds or so, about 1,400 (3.5%) were called active.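 How the source made its calls: active means any of four per-well response measures lying three or more SD from its plate-wide compound average, in either direction; inactive means the rest, inconclusive results apart.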 What follows is part of a selection rich in actives, with near analogues and random picks from the rest.

In the test the target is Voltage-dependent calcium channel gamma-2 subunit (Mus musculus) + Glutamate receptor 2 (Rattus norvegicus) (UniProt O88602+P19491). The test is described as follows: modulators of GluA2-stargazin AMPA receptor complexes, primary screen, cell-based, membrane potential dye (AID 1259245). The conditions noted are these: HEK293 GluA2+stargazin, membrane potential dye (FDSS), glutamate EC50, at 30 µM, hits were called plate by plate, in both directions; compound max-min signal: compound-alone response (agonism); glutamate slope, % of max: measured here: glutamate response slope, % max.
Voltage-dependent calcium channel gamma-2 subunit (Mus musculus) + Glutamate receptor 2 (Rattus norvegicus), sequence (O88602 whole entry, looked up): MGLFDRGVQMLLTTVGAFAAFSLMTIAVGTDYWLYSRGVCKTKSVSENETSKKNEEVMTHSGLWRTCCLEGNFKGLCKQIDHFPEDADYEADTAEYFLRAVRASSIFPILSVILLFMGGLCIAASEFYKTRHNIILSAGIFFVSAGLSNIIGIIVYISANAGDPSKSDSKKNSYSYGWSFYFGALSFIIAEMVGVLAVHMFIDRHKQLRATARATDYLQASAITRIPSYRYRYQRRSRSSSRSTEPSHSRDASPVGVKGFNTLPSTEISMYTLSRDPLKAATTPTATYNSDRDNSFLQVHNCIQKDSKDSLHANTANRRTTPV
Voltage-dependent calcium channel gamma-2 subunit (Mus musculus) + Glutamate receptor 2 (Rattus norvegicus), sequence (P19491 whole entry, looked up): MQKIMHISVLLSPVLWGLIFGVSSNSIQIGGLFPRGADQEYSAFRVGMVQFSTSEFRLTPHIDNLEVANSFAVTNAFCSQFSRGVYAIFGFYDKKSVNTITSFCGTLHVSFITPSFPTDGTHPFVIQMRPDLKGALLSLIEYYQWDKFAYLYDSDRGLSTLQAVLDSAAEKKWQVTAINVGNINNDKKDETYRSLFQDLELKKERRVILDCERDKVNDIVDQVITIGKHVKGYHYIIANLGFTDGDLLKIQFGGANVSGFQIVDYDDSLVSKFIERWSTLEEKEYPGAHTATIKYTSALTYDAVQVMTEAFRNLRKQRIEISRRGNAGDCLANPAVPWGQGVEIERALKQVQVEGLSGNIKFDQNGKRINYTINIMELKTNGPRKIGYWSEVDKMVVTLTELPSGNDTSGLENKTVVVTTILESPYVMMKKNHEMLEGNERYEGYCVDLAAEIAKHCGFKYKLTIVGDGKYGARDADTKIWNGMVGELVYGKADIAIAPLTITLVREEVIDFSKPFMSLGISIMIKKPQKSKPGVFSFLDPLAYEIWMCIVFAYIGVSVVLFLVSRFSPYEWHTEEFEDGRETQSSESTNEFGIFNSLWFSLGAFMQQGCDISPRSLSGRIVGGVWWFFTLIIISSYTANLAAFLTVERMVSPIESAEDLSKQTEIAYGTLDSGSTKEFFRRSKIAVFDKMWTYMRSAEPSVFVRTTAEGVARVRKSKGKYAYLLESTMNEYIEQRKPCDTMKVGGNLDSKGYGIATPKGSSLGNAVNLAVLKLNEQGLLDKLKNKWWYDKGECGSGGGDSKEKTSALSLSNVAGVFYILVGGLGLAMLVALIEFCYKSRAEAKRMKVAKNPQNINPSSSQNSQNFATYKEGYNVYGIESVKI
As to `COc1ccccc1NC(=O)c1csc(NS(=O)(=O)c2ccccc2)n1`, the compound max-min signal was found to be 0.0914; the glutamate response, % of max was 30.6% (inactive); the glutamate slope, % of max worked out at 47.5%.

As for `O=S(=O)(/C=C/c1ccccc1)NCC#CCN1CCc2ccccc2C1`, the compound max-min signal came to 0.144; the glutamate response, % of max is 41.7% (active); the glutamate slope, % of max came to 55.5%.

In the case of `CC(C)c1ccccc1NC(=O)Cc1csc(NC(=O)c2ccc(=O)[nH]c2)n1`, the compound max-min signal came to 0.062; the glutamate response, % of max was 20.3% (inactive); the glutamate slope, % of max came out at 41.8%.

As for `O=S(=O)(c1cccs1)N1CCC(c2ccsc2)CC1`, the compound max-min signal was found to be 0.115; the glutamate response, % of max was 35.3% (inactive); the glutamate slope, % of max came out at 65.4%.

With `Cc1ccc(C(=O)Nc2cccc(N3CCCC3=O)c2)cc1[N+](=O)[O-]`, the compound max-min signal turned out to be 0.195; the glutamate response, % of max is 33.5% (active); the glutamate slope, % of max was determined as 54.6%.

Regarding `Cc1ccc(-n2ncc3c(=O)n(CC(=O)N4CCOCC4)cnc32)cc1C`, the compound max-min signal amounted to 0.0678; the glutamate response, % of max was 29.7% (inactive); the glutamate slope, % of max was determined as 52.9%.

In the case of `COCC(C)(O)CNC(=O)c1cc(C)oc1C` (stereo not given), the compound max-min signal was 0.0874; the glutamate response, % of max is 39.3% (inactive); the glutamate slope, % of max was determined as 66.3%.

For the molecule `O=S(=O)(Cc1ccc(Cl)cc1)c1ccc(NCc2ccccc2)nn1`, the compound max-min signal came out at 0.0863; the glutamate response, % of max is 49.2% (inactive); the glutamate slope, % of max is 64.8%.

With `COCCNC(=O)c1ccc(Oc2c(C)oc3cc(OC)ccc3c2=O)cc1`, the compound max-min signal is 0.0907; the glutamate response, % of max is 9.44% (inactive); the glutamate slope, % of max is 21.9%.

Consider `CCn1ccnc1N1CCN(C(=O)CCS(=O)(=O)c2ccccc2)CC1`, for which the compound max-min signal was found to be 0.0601; the glutamate response, % of max is 11.8% (inactive); the glutamate slope, % of max is 23.3%.

With `CCOc1ccc(S(=O)(=O)NCC(O)c2ccsc2)cc1F` (stereo not given), the compound max-min signal was 0.128; the glutamate response, % of max was 48.1% (inactive); the glutamate slope, % of max was found to be 69%.

With `COC(=O)N1CCC(CNC(=O)c2ccc(F)cc2)CC1`, the compound max-min signal came to 0.0851; the glutamate response, % of max was 46.6% (inactive); the glutamate slope, % of max amounted to 66.5%.

For `CCS(=O)(=O)N1CCCc2ccc(NS(=O)(=O)c3cc(C)c(C)cc3OC)cc21`, the compound max-min signal is 0.0618; the glutamate response, % of max is 43.6% (inactive); the glutamate slope, % of max is 69.1%.

As to `COc1cccc(CNC(=O)C(=O)Nc2cc([N+](=O)[O-])ccc2C)c1`, the compound max-min signal was determined as 0.135; the glutamate response, % of max was 41.7% (inactive); the glutamate slope, % of max worked out at 61.5%.

In the case of `CCCC(=O)N1CCN(c2ccc(Nc3cc(C)ccn3)nn2)CC1`, the compound max-min signal was 0.194; the glutamate response, % of max was 23.7% (active); the glutamate slope, % of max was 43.2%.

For the molecule `Cc1ccc(F)cc1NC(=O)CSc1ncc(S(=O)(=O)c2ccc(Cl)s2)c(N)n1`, the compound max-min signal worked out at 0.162; the glutamate response, % of max is 28.9% (inactive); the glutamate slope, % of max came to 52.4%.

In the case of `CCOc1ccccc1NC(=O)Cn1nc(-c2cc(C)c(C)cc2C)ccc1=O`, the compound max-min signal is 0.0944; the glutamate response, % of max is 64% (inactive); the glutamate slope, % of max came to 97.5%.

As for `Cn1cccc1C(CNC(=O)C(=O)Nc1ccccc1F)N1CCOCC1` (stereo not given), the compound max-min signal worked out at 0.0712; the glutamate response, % of max was 30.1% (inactive); the glutamate slope, % of max came to 55%.

On to `Cc1nc(-c2ccccc2)sc1C(=O)NCCOc1ccc2nnc(-c3ccccc3)n2n1`, for which the compound max-min signal is 0.0398; the glutamate response, % of max was 37.1% (inactive); the glutamate slope, % of max worked out at 49.7%.

For `COc1ccc([N+](=O)[O-])cc1NC(=O)c1ccno1`, the compound max-min signal worked out at 0.13; the glutamate response, % of max is 15.2% (inactive); the glutamate slope, % of max was 32.1%.

As for `CC(=O)Nc1cccc(NC(=O)C(=O)NCC2CCN(Cc3ccco3)CC2)c1`, the compound max-min signal was found to be 0.0762; the glutamate response, % of max was 50.2% (inactive); the glutamate slope, % of max stood at 68.9%.

`Cc1ccccc1CN1C(=O)C2(c3ccccc31)N(c1ccc(F)c(F)c1)C(=O)CS2(=O)=O` (stereo not given): the compound max-min signal came out at 0.109; the glutamate response, % of max was 63.6% (inactive); the glutamate slope, % of max came out at 74.8%.

On to `CCOc1ccc(N2CCCn3c2nc2c3c(=O)n(CCN3CCOCC3)c(=O)n2C)cc1`, for which the compound max-min signal was found to be 0.074; the glutamate response, % of max is 10% (inactive); the glutamate slope, % of max was 27.7%.

Turning to `COC(=O)N1CCC(CNS(=O)(=O)c2ccc(OC(F)(F)F)cc2)CC1`, the compound max-min signal was 0.114; the glutamate response, % of max was 39.2% (inactive); the glutamate slope, % of max was 61.1%.

As for `CC(NC(=O)C12CC3CC(CC(C3)C1)C2)C(=O)N/N=C/c1ccc([N+](=O)[O-])o1` (stereo not given), the compound max-min signal was 0.133; the glutamate response, % of max was 27.9% (inactive); the glutamate slope, % of max was found to be 52.7%.

For `COc1ccc(S(=O)(=O)NCC(O)c2cccn2C)c(C)c1` (stereo not given), the compound max-min signal is 0.107; the glutamate response, % of max was 43.5% (inactive); the glutamate slope, % of max came out at 60.7%.

On to `CCCCN1CC(c2nc3ccccc3n2CCOc2ccc(C)cc2)CC1=O` (stereo not given), for which the compound max-min signal stood at 0.135; the glutamate response, % of max was 45.7% (inactive); the glutamate slope, % of max stood at 78.7%.

Take `COc1ccc(Cl)c2sc(N(CCCN3CCOCC3)C(=O)c3ccno3)nc12`: the compound max-min signal amounted to 0.17; the glutamate response, % of max was 19.9% (active); the glutamate slope, % of max was determined as 29.3%.

With `COc1ccc(CCNC(=O)CCc2sc(C)nc2-c2cccs2)cc1`, the compound max-min signal worked out at 0.0606; the glutamate response, % of max is 19.1% (inactive); the glutamate slope, % of max was 37.1%.

As to `Cc1cnc2c(c1SCC(=O)O)c(=O)n(C)c(=O)n2C`, the compound max-min signal is 0.0266; the glutamate response, % of max is 30.3% (inactive); the glutamate slope, % of max amounted to 58%.

For the molecule `O=C(c1ccno1)N1CCN(c2nc3ccc([N+](=O)[O-])cc3s2)CC1`, the compound max-min signal is 0.188; the glutamate response, % of max is 27.8% (active); the glutamate slope, % of max is 50.2%.

Turning to `CCOC(=O)c1csc(NC(=O)c2cc(C)no2)n1`, the compound max-min signal turned out to be 0.211; the glutamate response, % of max was 21.3% (active); the glutamate slope, % of max came out at 37.1%.

Turning to `O=C(NC(=S)Nc1ccc(S(=O)(=O)N2CCOCC2)cc1)c1sc2ccccc2c1Cl`, the compound max-min signal is 0.0349; the glutamate response, % of max was 29.8% (inactive); the glutamate slope, % of max came out at 52.2%.

For the molecule `CC(=O)N1CCN(c2ccnc3c2c(=O)n(CC(=O)NCC2CCCO2)c(=O)n3C)CC1` (stereo not given), the compound max-min signal is 0.0945; the glutamate response, % of max is 51% (inactive); the glutamate slope, % of max was found to be 78.2%.

Consider `CCOc1ccc2c(=O)c(Oc3ccccc3Br)coc2c1`, for which the compound max-min signal was 0.0905; the glutamate response, % of max was 40.8% (inactive); the glutamate slope, % of max stood at 58.4%.
